Assay results taken from the OligoGym collection.

Each sequence was assayed against SLC20A1 (assay: pooled miR-30 sensor sort-seq; sequence = guide strand). Conditions: shRNA.
Note: reference of the scale not given here.

Row | Sequence | sensor-assay potency score (higher = more potent)
1 | TAGGCAACTGCACTGCACCATT | -0.846
2 | TTCTCGTTCAATTTTTCTCTTC | -0.376
3 | TTCAATATCACCAACAGACAAC | -1
4 | TTTTCTGTCACCTAGACCCATC | -0.857
5 | TAGAGTAGAAGCCATATTGGTG | -0.743
6 | TTGACTGAACTGGACAAGGTTC | -0.668
7 | TAGCACAAGTAACACTTCCCTC | -0.562
8 | TTCACGGTGCTATCTATGCTGG | -1.16

What follows are sequences tested against SLC22A17 in the same assay as above. Conditions: shRNA.

Row | Sequence | sensor-assay potency score (higher = more potent)
9 | TCCGGCAGCAGCATAATGCTGA | -0.933
10 | TGCTCCAGGATCACCTGCCAGC | -1.29
11 | TATTGAAACAGAATGATAGAGC | -0.514
12 | TCACTATCAGCCACCGTGCGGA | -0.275
13 | TAACCCAGGAACAGGTAGCCGG | -1.09
14 | TGAAACAGAATGATAGAGCAAG | -0.0667
15 | TAGACACCCAGGTCAACACCGG | -0.269
16 | AAGGTCAGCAGCACAATCCCGC | -0.694
17 | ATTATAGTCCCAATCCTTGAGG | -1.04
18 | TCTGTCTGCGGGGTAACCCAGG | -1.27
19 | TTCACTATCAGCCACCGTGCGG | -0.928

What follows are sequences tested against SLC22A1 in the same assay as above. Conditions: shRNA.

Row | Sequence | sensor-assay potency score (higher = more potent)
20 | TACATGATCGCCACCGTTCTTC | -0.241
21 | ATGATTATGATGTTTAACCAGT | -1.09
22 | TTCTGCAGAGGATAACTCCATC | -0.998
23 | TGGTACATGATCGCCACCGTTC | -1.08
24 | TTTTGTGATAACAGCCACCGAG | -0.543
25 | TATAGTTCAGCTCCTCCGCAGG | -0.994
26 | TTTCGGTGACATCCTCTTCGAG | -1.03
27 | TTTGTGATAACAGCCACCGAGG | -0.671
28 | TGATAGAGCACAGAGTCCGTGA | -0.157
29 | TTCGGTGACATCCTCTTCGAGG | 0.00261
30 | TTTATTGCTTCAGTGTTTCTTT | 0.132
31 | TATCTTTATTGCTTCAGTGTTT | -0.476

Each sequence was assayed against SLC22A7 in the same assay as above. Conditions: shRNA.

Row | Sequence | sensor-assay potency score (higher = more potent)
32 | TTTATTTACAGAATCCTCCCCA | 0.685
33 | TTACATAGCTGACGGAGGCTGC | -0.245
34 | TTATTTACAGAATCCTCCCCAA | -0.0957
35 | TTCTGAGTGGTCGTACTCCCAG | -1.56
36 | TAGGGTACAACTCTGAAGTGAA | 0.4
37 | TAATAGGAGAAGTTCACTCCGA | 0.0839
38 | TGAAGCTGTCCTCACACACTGG | -0.999
39 | TACAACTCTGAAGTGAACAGGT | 0.517
40 | TCTGAGTGGTCGTACTCCCAGC | -1.03
